# Screening data (PubChem BioAssay)
# TRPML1 ag: activates the human TRPML1 channel; activation, % (test concentration not listed); TRPML1-expressing cells, Ca2+ dye fluorescence, FDSS; 0.12% of 410,000 active; Q9GZU1; AID 624414; in the data active = activation above about 50%; inconclusive = mostly about 30% to 49%; note: 0% is about no effect
#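 Agonist activity was taken from a 110 s kinetic Ca2+ dye read on the FDSS after pinning compounds onto TRPML1-DL cells. The cells were seeded at 1,500/well with Tet inducer, incubated about 16 h, then dye-loaded at room temperature.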
# Vif-APOBEC3F blk: blocks the Vif interaction with APOBEC3F; HeLa A3F-eYFP + Vif (tagged APOBEC3F with the HIV-1 protein that degrades it), YFP fluorescence increase; Potency, µM (doses to about 46.1 µM), for inactives: at the highest dose activity, negative = active; 0.2% of 390,000 active; AID 602313; note: potency is the fitted concentration of half-maximal effect; % of control where 0% means no effect; nearly all actives have a fitted effect of over 65% in size
#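 HeLa cells stably expressing Vif plus C-terminally eYFP-tagged A3F were seeded, incubated overnight at 37 deg C, dosed with compound, incubated overnight again at 37 deg C. Yellow fluorescence (Ex 488/Em 500-530) reported blocked Vif-mediated A3F-eYFP degradation.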
# PINK1 modulator: modulators of PINK1 expression; PINK1 immunofluorescence, high-content cytometry, 24 h; 0.2% of 410,000 active; Potency, µM (series often up to 76.6 µM), for inactives: at the top dose activation (PINK1 increase), most hits filed as activators; active = well fitted activation curve with a large enough effect; inconclusive = small, poorly fitted or top-dose-only effect; cell line not stated here; note: potency is the fitted concentration of half-maximal effect; % of control where 0% means no effect; nearly all actives have a fitted effect of over 65% in size
#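 Readout is PINK1 immunofluorescence, quantified alongside mitochondrial, cell and nuclear markers by laser-scanning microplate cytometry. Cells from a stable line were exposed to compound titrations (5 concentrations) for 24 hours, with CCCP controls.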
# TRPML1 inh: human mucolipin-1 channel inhibition; 0.02% of 390,000 active; Q9GZU1; activity change, negative = inhibition, % (concentration not given with the values); TRPML1-inducible cells, Ca2+ dye fluorescence, FDSS; hits give low values; inhibition of EC80 agonist-evoked calcium signal; in the data active = activity change below about -50%; inconclusive = between about -30% and that limit;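 note: stimulus is agonist 54-4 at its EC80 concentration; % is set by controls: 0 for no effect and ±100 for the full control effect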
#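 Calcium fluorescence in TRPML1-DL cells induced overnight with Tet: a 110 s read after compound pin addition, then a 110 s antagonist read after challenge with 54-4 at 4 uM final (EC80).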
# Vif-A3G inh: inhibitors of Vif-APOBEC3G interaction | Q9HC16 | HeLa A3G-eYFP + Vif (tagged APOBEC3G with the HIV-1 protein that degrades it), YFP fluorescence, overnight | Potency, µM (highest dose often 46.1 µM), without a hit: at the highest dose activity, negative = active, hits mostly inhibitors | 0.076% of 410,000 active | AID 602310; note: potency is the fitted concentration of half-maximal effect; % is set by controls: 0 for no effect and ±100 for the full control effect; nearly all actives have a fitted effect of over 60% in size
# Target sequence (Q9HC16 whole entry, looked up): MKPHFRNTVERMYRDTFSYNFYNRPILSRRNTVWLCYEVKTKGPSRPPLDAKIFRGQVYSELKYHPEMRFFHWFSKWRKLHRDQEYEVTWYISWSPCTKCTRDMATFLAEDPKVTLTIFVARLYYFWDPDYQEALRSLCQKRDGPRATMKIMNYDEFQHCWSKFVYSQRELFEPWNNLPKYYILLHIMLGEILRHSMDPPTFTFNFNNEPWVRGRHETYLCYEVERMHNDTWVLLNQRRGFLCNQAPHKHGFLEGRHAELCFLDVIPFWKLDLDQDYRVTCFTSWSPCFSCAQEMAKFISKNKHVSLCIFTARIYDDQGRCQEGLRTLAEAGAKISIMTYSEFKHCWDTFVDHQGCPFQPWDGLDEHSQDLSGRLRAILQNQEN
#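 Read-out is eYFP fluorescence (Ex 488/Em 500-530) from Vif-expressing HeLa A3G-eYFP cells; more signal means A3G escaped Vif-mediated degradation. Cells plated overnight, compound pinned in, incubated overnight at 37 deg C.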
# * marks the source's active call; other numbers are inactive results; ? = inconclusive; nt = no result shown; [ ] = remark or other dose. Sampled rows, rich in hits. Any-hit rate of the full collection: about 0.52%. Unless noted, calls come from the whole dose curve; as a rule, active = well fitted curve in the direction sought with a large enough effect; inconclusive = small, poorly fitted or top-dose-only effect, or another doubt; inactive = no such curve, though single readings can be large; an effect the other way counts as inactive or inconclusive.
SMILES,TRPML1 ag,Vif-APOBEC3F blk,PINK1 modulator,TRPML1 inh,Vif-A3G inh
O=C(N/N=C/C=C/c1ccccc1[N+](=O)[O-])c1cccs1,1.4,0.1%,2.2%,8.4,-8.1%
CC1C(c2ccccc2)N(C)C(c2ccccc2)C(C)C1(O)C#Cc1ccccc1 (centres undefined),1.9,?,31.6µM*,9.1,-1.0%
CC(C)N1CCc2c(sc(NC(=O)c3ccc4ccccc4c3)c2C(N)=O)C1,9.1,?,11.5%,1.3,?
COC(=O)c1ccccc1-c1ccc(/C=N/NC(=O)c2cc3ccccc3o2)o1,1.3,3.3%,1.8%,9.6,-10.6%
CC(=O)c1cccc(NC(=O)CN2C(=O)c3cccnc3Sc3ccccc32)c1,2.7,-0.6%,0.1%,-20.1,-3.6%
N=c1n(CC(=O)c2ccc([N+](=O)[O-])cc2)c2ccccc2n1Cc1ccc(Cl)cc1,0.5,?,-2.7%,-13.6,-5.1%
COc1ccc(Cc2c(-c3ccc(C)cc3)nc3ccc(Cl)cn23)c(C)c1,0.3,nt,31.6µM*,49.7,-13.0%
O=S(=O)([N-]c1nc2ccccc2nc1-[n+]1ccc(-c2ccncc2)cc1)c1ccccc1,5.2,3.55µM*,-2.1%,15.2,-2.8%
CC(=O)/C(N=Nc1ccc(C(=O)O)cc1[N+](=O)[O-])=C(\C)O,-0.1,-0.3%,-0.3%,-0.6,0.1%
Cc1nc(N2CCN(c3ccccn3)CC2)c2c(C)c(C(=O)Nc3ccc(F)cc3Cl)sc2n1,96.6*,-5.6%,2.7%,-19.8,1.2%
COC1=C/C(=C/c2c(N)n3cc(C)sc3nc2=O)C=CC1=O,3.6,-0.1%,2.5%,-13.3,-15.8%
Cc1ccc(/C=N/NC(=O)c2cc(C)oc2C)cc1,-0.1,14.1%,6.5%,15.1,7.94µM*
COc1ccc(C(=O)N=c2sc3c(C)ccc(OC)c3n2C)cc1,0.2,-10.5%,4.9%,11.0,-2.7%
Cc1cc(C)c(C(=O)C2OC(=O)C(C)(C)C(=O)C2(C)C)c(C)c1 (centres undefined),2.5,-3.4%,-0.1%,64.4,1.5%
CCC(=O)N[C@@H]1c2ccccc2C2(CCN(Cc3[nH]c4c(Cl)cccc4c3C)CC2)[C@H]1OC,nt,nt,0.7%,nt,nt
CCN(CC)c1ccc2cc(S(=O)(=O)c3ccc(Cl)cc3)c(=O)oc2c1,16.5,?,-0.3%,-3.5,?
Cc1ccc(S(=O)(=O)c2nnn3c2nc(N2CCN(c4ccccc4F)CC2)c2ccccc23)cc1C,0.3,-3.7%,0.1%,22.4,-0.9%
CC(=O)Nc1ccc(N2C(=O)c3cccc4c(O)ccc(c34)C2=O)cc1,71.9*,?,0.6%,-5.8,-0.3%
N#C/C(=C\c1ccc([N+](=O)[O-])o1)C(=O)Nc1ccc(F)cc1,5.4,22.4µM*,19.3%,-6.9,?
COc1ccc(C(=O)Nc2ccccc2C(=O)OCc2cc(=O)n3c4c(sc3n2)CCCC4)cc1,1.7,-2.6%,0.4%,32.8,6.5%
COc1cccc(N2CCN(C(=O)CN(C)S(=O)(=O)c3ccc4c(c3)c(=O)n(C)c(=O)n4C)CC2)c1,1.1,1.6%,1.8%,-12.8,-6.8%
C=CCOC(=O)C1=C(C)NC(C)=C(C(=O)OCC=C)C1c1cn(-c2ccccc2)nc1-c1ccco1,1.0,-13.0%,11.9%,25.8,8.91µM*
CCc1ccc(Nc2cc(=O)n(C3CCCCC3)c(=O)[nH]2)cc1,24.0,-15.4%,28.2µM*,-7.1,2.1%
OCc1cn(-c2ccccc2)nc1-c1ccco1,0.1,-2.1%,nt,4.5,1.4%
O=S(=O)(Nc1nc2ccccc2nc1N1CCN(c2ccccc2)CC1)c1ccc(F)cc1,1.0,22.4µM*,14.9%,37.9,?
SMILES,TRPML1 ag,Vif-APOBEC3F blk,PINK1 modulator,TRPML1 inh,Vif-A3G inh
Cc1nc([N+](=O)[O-])c(Sc2nc3ccccc3n2C)n1Cc1ccccc1,1.0,2.8%,-1.1%,-1.8,-15.5%
O=C(Nc1cc(C(F)(F)F)ccc1-n1cncn1)c1ccc([N+](=O)[O-])o1,1.4,12.6µM*,15.8%,0.1,?
Cc1sc(-c2cc3c([nH]c2=O)CC(c2ccccc2)CC3=O)nc1-c1ccc(Cl)cc1 (centres undefined),-0.5,12.6µM*,5.2%,9.5,10µM*
c1ccc(N=c2nc(-c3ccccc3)n(-c3ccccc3)s2)cc1,-0.3,nt,15.8µM*,nt,-11.2%
Cc1nn(CCCC(=O)NCCc2ccc(Cl)cc2)c(=O)c2c1sc1ccccc12,0.9,-5.3%,1.8%,6.4,-1.8%
Cc1cc(C(=O)Nc2ccc([N+](=O)[O-])cn2)cs1,-0.8,-2.6%,-0.1%,0.8,0.4%
O=C(N/N=C\C=C\c1ccc([N+](=O)[O-])o1)c1cccs1,2.8,?,-0.2%,-18.6,10µM*
C=CCC1[C@H](C)[C@H]2[C@@H]3CC[C@@H](C3)[C@H]2CN1S(=O)(=O)c1ccc(C)cc1 (some centres undefined),54.0*,-0.4%,13.2%,-12.8,1.9%
